The full ranking holds about 1,500 compounds; the median of “Excess HSA synergy score (sum over dose matrix of excess over highest single agent)” is about 43, and the lowest 2% start at about -900. This is one part of a sample in which the lowest values are shown more often than they occur.
Test system: PEO-1
Assay: Excess HSA synergy score (sum over dose matrix of excess over highest single agent) (score (summed % response)); higher = less synergy / more antagonism (negative = synergy)
Details: 72 h, read-out: viability/apoptosis luminescence (CellTiter-Glo or Caspase3-Glo / not stated per table)
[1] = matrix design: 6x6, 5-fold dilutions (primary screen)
[2] = matrix design: 10x10, 9-step dilutions (confirmatory)

SMILES: NC(=O)c1c(OCc2c(F)cc(Br)cc2F)nsc1NC(=O)NCCCCN1CCCC1 + CC[C@H](NC(=O)[C@H](C)NC)C(=O)N1C[C@@H](O)C[C@H]1Cc1c(-c2[nH]c3cc(F)ccc3c2C[C@@H]2C[C@H](O)CN2C(=O)[C@H](CC)NC(=O)[C@H](C)NC)[nH]c2cc(F)ccc12 [Birinapant]
- Excess HSA synergy score [1]: 11

SMILES: Cc1cc(O)c2c3c4c(cc(O)c13)C(C)(C)C(=O)c1c(O)cc(O)c(c1-4)C2=O [Resistomycin] + CC[C@H](NC(=O)[C@H](C)NC)C(=O)N1C[C@@H](O)C[C@H]1Cc1c(-c2[nH]c3cc(F)ccc3c2C[C@@H]2C[C@H](O)CN2C(=O)[C@H](CC)NC(=O)[C@H](C)NC)[nH]c2cc(F)ccc12 [Birinapant]
- Excess HSA synergy score [1]: -31.1

SMILES: CCC(CC)CC1(C(=O)Nc2ccccc2SC(=O)C(C)C)CCCCC1 [Dalcetrapib] + CC[C@H](NC(=O)[C@H](C)NC)C(=O)N1C[C@@H](O)C[C@H]1Cc1c(-c2[nH]c3cc(F)ccc3c2C[C@@H]2C[C@H](O)CN2C(=O)[C@H](CC)NC(=O)[C@H](C)NC)[nH]c2cc(F)ccc12 [Birinapant]
- Excess HSA synergy score [1]: 134

SMILES: CC1=C(CO)C(=O)O[C@@H]([C@@H](C)[C@H]2CC[C@H]3[C@@H]4C[C@H]5O[C@]56[C@@H](O)C=CC(=O)[C@]6(C)[C@H]4CC[C@]23C)C1 [Withaferin A] + CC[C@H](NC(=O)[C@H](C)NC)C(=O)N1C[C@@H](O)C[C@H]1Cc1c(-c2[nH]c3cc(F)ccc3c2C[C@@H]2C[C@H](O)CN2C(=O)[C@H](CC)NC(=O)[C@H](C)NC)[nH]c2cc(F)ccc12 [Birinapant]
- Excess HSA synergy score [1]: -42.3

SMILES: CC(C)(C)c1[nH]cnc1/C=c1\[nH]c(=O)/c(=C/c2ccccc2)[nH]c1=O [Plinabulin] + CC[C@H](NC(=O)[C@H](C)NC)C(=O)N1C[C@@H](O)C[C@H]1Cc1c(-c2[nH]c3cc(F)ccc3c2C[C@@H]2C[C@H](O)CN2C(=O)[C@H](CC)NC(=O)[C@H](C)NC)[nH]c2cc(F)ccc12 [Birinapant]
- Excess HSA synergy score [1]: -109

SMILES: CO[C@@]12[C@H](COC(N)=O)C3=C(C(=O)C(C)=C(N)C3=O)N1C[C@@H]1N[C@@H]12 [Mitomycin C] + CC[C@H](NC(=O)[C@H](C)NC)C(=O)N1C[C@@H](O)C[C@H]1Cc1c(-c2[nH]c3cc(F)ccc3c2C[C@@H]2C[C@H](O)CN2C(=O)[C@H](CC)NC(=O)[C@H](C)NC)[nH]c2cc(F)ccc12 [Birinapant]
- Excess HSA synergy score [1]: -351
- Excess HSA synergy score [2]: -1240

SMILES: CCN1CCN(CC(=O)Nc2ccc(-c3cccc4c(=O)cc(N5CCOCC5)oc34)c3sc4ccccc4c23)CC1 + CC[C@H](NC(=O)[C@H](C)NC)C(=O)N1C[C@@H](O)C[C@H]1Cc1c(-c2[nH]c3cc(F)ccc3c2C[C@@H]2C[C@H](O)CN2C(=O)[C@H](CC)NC(=O)[C@H](C)NC)[nH]c2cc(F)ccc12 [Birinapant]
- Excess HSA synergy score [1]: 32

SMILES: Cc1cnc(Nc2ccc(OCCN3CCCC3)cc2)nc1Nc1cccc(S(=O)(=O)NC(C)(C)C)c1 + CC[C@H](NC(=O)[C@H](C)NC)C(=O)N1C[C@@H](O)C[C@H]1Cc1c(-c2[nH]c3cc(F)ccc3c2C[C@@H]2C[C@H](O)CN2C(=O)[C@H](CC)NC(=O)[C@H](C)NC)[nH]c2cc(F)ccc12 [Birinapant]
- Excess HSA synergy score [1]: 70.3

SMILES: CCc1cnn2c(NCc3ccc[n+]([O-])c3)cc(N3CCCC[C@H]3CCO)nc12 + CC[C@H](NC(=O)[C@H](C)NC)C(=O)N1C[C@@H](O)C[C@H]1Cc1c(-c2[nH]c3cc(F)ccc3c2C[C@@H]2C[C@H](O)CN2C(=O)[C@H](CC)NC(=O)[C@H](C)NC)[nH]c2cc(F)ccc12 [Birinapant]
- Excess HSA synergy score [1]: 5.95
- Excess HSA synergy score [2]: -374

SMILES: Nc1ncnc2c1ncn2[C@@H]1O[C@H](CO)[C@@H](O)[C@H]1O [Adenosine] + CC[C@H](NC(=O)[C@H](C)NC)C(=O)N1C[C@@H](O)C[C@H]1Cc1c(-c2[nH]c3cc(F)ccc3c2C[C@@H]2C[C@H](O)CN2C(=O)[C@H](CC)NC(=O)[C@H](C)NC)[nH]c2cc(F)ccc12 [Birinapant]
- Excess HSA synergy score [1]: 270

SMILES: CCN(CC)CCOc1ccc(Nc2ncc3cc(-c4c(Cl)cccc4Cl)c(=O)n(C)c3n2)cc1 + CC[C@H](NC(=O)[C@H](C)NC)C(=O)N1C[C@@H](O)C[C@H]1Cc1c(-c2[nH]c3cc(F)ccc3c2C[C@@H]2C[C@H](O)CN2C(=O)[C@H](CC)NC(=O)[C@H](C)NC)[nH]c2cc(F)ccc12 [Birinapant]
- Excess HSA synergy score [1]: -224
- Excess HSA synergy score [2]: -954

SMILES: C#Cc1cccc(Nc2ncnc3cc(OC)c(OCCCCCCC(=O)NO)cc23)c1 + CC[C@H](NC(=O)[C@H](C)NC)C(=O)N1C[C@@H](O)C[C@H]1Cc1c(-c2[nH]c3cc(F)ccc3c2C[C@@H]2C[C@H](O)CN2C(=O)[C@H](CC)NC(=O)[C@H](C)NC)[nH]c2cc(F)ccc12 [Birinapant]
- Excess HSA synergy score [1]: -55.2

SMILES: O=C(Nc1nnc(-c2ccco2)o1)c1cc(-c2ccccc2)nc2ccccc12 + CC[C@H](NC(=O)[C@H](C)NC)C(=O)N1C[C@@H](O)C[C@H]1Cc1c(-c2[nH]c3cc(F)ccc3c2C[C@@H]2C[C@H](O)CN2C(=O)[C@H](CC)NC(=O)[C@H](C)NC)[nH]c2cc(F)ccc12 [Birinapant]
- Excess HSA synergy score [1]: 57.7

SMILES: COc1ccnc2[nH]cc(C(=O)C(=O)N3CCN(C(=O)c4ccccc4)C[C@H]3C)c12 + CC[C@H](NC(=O)[C@H](C)NC)C(=O)N1C[C@@H](O)C[C@H]1Cc1c(-c2[nH]c3cc(F)ccc3c2C[C@@H]2C[C@H](O)CN2C(=O)[C@H](CC)NC(=O)[C@H](C)NC)[nH]c2cc(F)ccc12 [Birinapant]
- Excess HSA synergy score [1]: 263

SMILES: Nc1nc(F)nc2c1ncn2[C@@H]1O[C@H](CO)[C@@H](O)[C@H]1O [2-Fluoroadenosine] + CC[C@H](NC(=O)[C@H](C)NC)C(=O)N1C[C@@H](O)C[C@H]1Cc1c(-c2[nH]c3cc(F)ccc3c2C[C@@H]2C[C@H](O)CN2C(=O)[C@H](CC)NC(=O)[C@H](C)NC)[nH]c2cc(F)ccc12 [Birinapant]
- Excess HSA synergy score [1]: 41.5

SMILES: Nc1ncn([C@H]2C[C@H](O)[C@@H](CO)O2)c(=O)n1 [Decitabine] + CC[C@H](NC(=O)[C@H](C)NC)C(=O)N1C[C@@H](O)C[C@H]1Cc1c(-c2[nH]c3cc(F)ccc3c2C[C@@H]2C[C@H](O)CN2C(=O)[C@H](CC)NC(=O)[C@H](C)NC)[nH]c2cc(F)ccc12 [Birinapant]
- Excess HSA synergy score [1]: -104

SMILES: C[C@H]1[C@H](C)CC[C@]2(C(=O)O)CC[C@]3(C)C(=CC[C@@H]4[C@@]5(C)C[C@@H](O)[C@H](O)[C@@](C)(CO)[C@@H]5CC[C@]43C)[C@H]12 [Asiatic acid] + CC[C@H](NC(=O)[C@H](C)NC)C(=O)N1C[C@@H](O)C[C@H]1Cc1c(-c2[nH]c3cc(F)ccc3c2C[C@@H]2C[C@H](O)CN2C(=O)[C@H](CC)NC(=O)[C@H](C)NC)[nH]c2cc(F)ccc12 [Birinapant]
- Excess HSA synergy score [1]: 84.9

SMILES: CSc1cccc(Nc2ncc3cc(-c4c(Cl)cccc4Cl)c(=O)n(C)c3n2)c1 + CC[C@H](NC(=O)[C@H](C)NC)C(=O)N1C[C@@H](O)C[C@H]1Cc1c(-c2[nH]c3cc(F)ccc3c2C[C@@H]2C[C@H](O)CN2C(=O)[C@H](CC)NC(=O)[C@H](C)NC)[nH]c2cc(F)ccc12 [Birinapant]
- Excess HSA synergy score [1]: -134

SMILES: Nc1nc2[nH]cc(CCc3ccc(C(=O)N[C@@H](CCC(=O)O)C(=O)O)cc3)c2c(=O)[nH]1 [Pemetrexed disodium] + CC[C@H](NC(=O)[C@H](C)NC)C(=O)N1C[C@@H](O)C[C@H]1Cc1c(-c2[nH]c3cc(F)ccc3c2C[C@@H]2C[C@H](O)CN2C(=O)[C@H](CC)NC(=O)[C@H](C)NC)[nH]c2cc(F)ccc12 [Birinapant]
- Excess HSA synergy score [1]: -173

SMILES: Nc1nc(Cl)nc2c1ncn2[C@H]1C[C@H](O)[C@@H](CO)O1 [Cladribine] + CC[C@H](NC(=O)[C@H](C)NC)C(=O)N1C[C@@H](O)C[C@H]1Cc1c(-c2[nH]c3cc(F)ccc3c2C[C@@H]2C[C@H](O)CN2C(=O)[C@H](CC)NC(=O)[C@H](C)NC)[nH]c2cc(F)ccc12 [Birinapant]
- Excess HSA synergy score [1]: -229
- Excess HSA synergy score [2]: -1080

SMILES: Nc1nc(=O)n([C@H]2C[C@H](O)[C@@H](CO)O2)cc1F + CC[C@H](NC(=O)[C@H](C)NC)C(=O)N1C[C@@H](O)C[C@H]1Cc1c(-c2[nH]c3cc(F)ccc3c2C[C@@H]2C[C@H](O)CN2C(=O)[C@H](CC)NC(=O)[C@H](C)NC)[nH]c2cc(F)ccc12 [Birinapant]
- Excess HSA synergy score [1]: -352

SMILES: Nc1nc(Cl)nc2c1ncn2[C@@H]1O[C@H](CO)[C@@H](O)[C@@H]1F [Clofarabine] + CC[C@H](NC(=O)[C@H](C)NC)C(=O)N1C[C@@H](O)C[C@H]1Cc1c(-c2[nH]c3cc(F)ccc3c2C[C@@H]2C[C@H](O)CN2C(=O)[C@H](CC)NC(=O)[C@H](C)NC)[nH]c2cc(F)ccc12 [Birinapant]
- Excess HSA synergy score [1]: -118
- Excess HSA synergy score [2]: -898

SMILES: CC(C)OC(=O)C1=CN(C(=O)c2ccc(F)c(F)c2)CC(C)(C)c2c1[nH]c1ccccc21 [Turofexorate isopropyl] + CC[C@H](NC(=O)[C@H](C)NC)C(=O)N1C[C@@H](O)C[C@H]1Cc1c(-c2[nH]c3cc(F)ccc3c2C[C@@H]2C[C@H](O)CN2C(=O)[C@H](CC)NC(=O)[C@H](C)NC)[nH]c2cc(F)ccc12 [Birinapant]
- Excess HSA synergy score [1]: 99.9

SMILES: Nc1ccc(C(=O)Nc2cccc(-c3nc(N4CCOCC4)c4oc5ncccc5c4n3)c2)cn1 + CC[C@H](NC(=O)[C@H](C)NC)C(=O)N1C[C@@H](O)C[C@H]1Cc1c(-c2[nH]c3cc(F)ccc3c2C[C@@H]2C[C@H](O)CN2C(=O)[C@H](CC)NC(=O)[C@H](C)NC)[nH]c2cc(F)ccc12 [Birinapant]
- Excess HSA synergy score [1]: -134
